According to PubChem BioAssay:

Test system: Noggin (protein binding on small-molecule microarray)
Test: Noggin binders on small-molecule microarray, primary screen, biochemical, 635/667 nm fluorescence (AID 1095);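 note: score merges 667 nm feature fluorescence with signal to noise over triplicate slides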
Details: 635 nm fluorescence, higher = more signal

SMILES | composite z-score
CCOC(=O)C[C@H]1[C@H](OC(=O)Cc2ccc3c(c2)OCO3)[C@@H](NC(=O)c2ccc3ccccc3c2)c2cc(OCCCO)ccc2N1C(=O)Cc1ccc(OC)cc1 | 0.233
O=C(NCc1ccccc1)c1ccc(Br)cc1[N+](=O)[O-] | 0.0399
CC(C)(C)OC(=O)CC[C@]1(C(=O)N2CCCCC2)N=C(c2ccc(OCCCO)cc2)O[C@H]1c1ccccc1 | 1.04
C=CCNC(=O)[C@@H]1[C@H]2C(=O)O[C@H](c3ccccc3)[C@H](c3ccccc3)N2[C@H](c2ccc(OCCO)cc2)[C@@]12C(=O)N(C(=O)OCCOC)c1ccc(C#CC3(O)CCCCCC3)cc12 | 0.205
CCCC=C(CCC)[C@@H](NS(=O)(=O)c1ccc(C(F)(F)F)cc1)c1ccc(-c2ccccc2)cc1 | 0.77
NC(=O)NCC#Cc1ccc2c(c1)[C@]1(C(=O)N2)[C@H](C(=O)N2CCCCCCC2)[C@H]2C(=O)O[C@H](c3ccccc3)[C@H](c3ccccc3)N2[C@@H]1c1ccccc1OCCO | 1.36
C=C[C@H](OC)[C@@H](OC(=O)Nc1ccc(SC)cc1)c1ccc(O)c(F)c1 | -0.0413
CO[C@H]1COC(=O)CC=C[C@H](C)COC(=O)[C@@H](OCc2ccccc2)C=C[C@@H]1C | 2.03
CC(C)C[C@@H]1NC(=O)[C@H]2C[C@@H](C(=O)NCCCCCC[N+](C)(C)C)[C@@H](c3ccc(O)cc3)N2C1=O | 1.12
CO[C@H]1COC(=O)[C@@H](C)NC(=O)CC=C[C@@H](C)[C@H](OC)COC(=O)CC=C[C@@H]1C | 1.52
C=CC[C@@]12N=C(c3ccc(OCCCO)cc3)O[C@@H]1c1ccccc1CN(Cc1ccccc1)C2=O | 0.347
